Assay [1] can be described thus: P-glycoprotein substrates identified in KB-8-5-11 adenocarcinoma cell line, qHTS therapeutic library screen (AID 1346987). Further: nearly all actives have a fitted effect of over 65% in size. The method in brief: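 In this qHTS, P-gp-rich KB-8-5-11 cells received library compounds across a concentration range. Viability was quantified by luminescence after 72 h at 37 degree C.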
(In qHTS, concentration-response curves come from the screen itself.)

Assay [2] is described as follows: Primary qHTS for inhibitors of nuclear receptor binding SET domain protein 2 (NSD2) in an isogenic RCH-ACV NSD2 p.E1099K mutant (9B) (AID 1645876). Further: potency means the concentration at half of the fitted maximal effect; nearly all actives have a fitted effect of over 70% in size.
Assay [3] is described as follows: Primary qHTS for inhibitors of nuclear receptor binding SET domain protein 2 (NSD2) in an RCH-ACV wild type WT cells (2C) (AID 1645877). Further: potency means the concentration at half of the fitted maximal effect; nearly all actives have a fitted effect of over 70% in size.

Results filed as inconclusive are left out. Active and inactive are the calls of the source. The call rests on the fitted dose curve; in most records, active means well fitted curve in the direction sought with a large enough effect; inconclusive means small, poorly fitted or top-dose-only effect, or another doubt; inactive means no such curve, though single readings can be large; an effect the other way counts as inactive or inconclusive.

Turning to `CN(C)CCOc1ccc(-c2nc(-c3ccc4c(c3)CC/C4=N/O)c(-c3ccncc3)[nH]2)cc1`, the Potency entry in assay [1] was “inactive”. Also, the Potency was 3.66 µM (active) in assay [2] and 7.31 µM (active) in assay [3].

(Values after PubChem BioAssay (NCATS).)
